# Measured values from PubChem BioAssay.
# Activity calls are given as the source filed them.
# How the values were obtained:
# [1] = tested on: Plasmodium falciparum Sir2 (PF13_0152, Sir2A); assay: Plasmodium falciparum Sir2A binding compounds – biochemical, small-molecule microarray, 635 nm fluorescence, primary screen (AID 1098); conditions: fluorescence 635 nm, higher = more signal;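 note: score merges spot fluorescence intensity with its signal-to-noise ratio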
# [2] = probe aDKK1 binding to arrayed compounds – biochemical, biotinylated probe, 635/667 nm fluorescence, primary screen (AID 1099); conditions: small-molecule microarray, higher = more signal;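 note: score merges 667nm spot fluorescence with signal to noise across triplicate slides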
# [3] = probe aCHRDL2 binding to arrayed compounds – biochemical, biotinylated probe, 635/667 nm fluorescence, primary screen (AID 1100); conditions: small-molecule microarray, higher = more signal
# [4] = change in splice reporter luminescence, either direction, cell-based, HEK293, spliceosome inhibition project, primary screen (AID 1101); conditions: HEK293 splicing luciferase reporter, 24 h, higher = more signal, called active from +8 up or from −8 down;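 note: HEK293 cells carrying a splicing-competent luciferase reporter gene; test concentration not given here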
# [5] = target: Fibroblast growth factor 10 (Homo sapiens) (UniProt O15520); assay: compounds binding fibroblast growth factor 10 – biochemical, small-molecule microarray, 635 nm fluorescence, primary screen (AID 1102); conditions: FGF10 binding, fluorescence 635 nm, higher = more signal
# [6] = tested on: glycogen synthase kinase-3 (GSK3A per assay name; protocol says GSK3B); assay: compounds binding glycogen synthase kinase-3 – biochemical, small-molecule microarray, 635 nm fluorescence, GSK3A, primary screen (AID 1103); conditions: fluorescence 635 nm, higher = more signal; note: the record names both GSK3A and GSK3B
# [7] = target: Epidermal growth factor receptor (Homo sapiens) (UniProt P00533); assay: compounds binding epidermal growth factor receptor – biochemical, small-molecule microarray, 635 nm fluorescence, primary screen (AID 1104); conditions: EGFR binding, higher = more signal;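 note: score merges 667 nm emission intensity with spot signal to noise over triplicate slides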
# [8] = target: Follistatin-related protein 3 (Homo sapiens) (UniProt O95633); assay: compounds binding follistatin-related protein 3 – biochemical, small-molecule microarray, 635 nm fluorescence, primary screen (AID 1105); conditions: FSTL3 binding, higher = more signal;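 note: score merges emission near 667 nm and signal to noise per printed spot across three slides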
# [9] = target: Dickkopf-related protein 1 (Homo sapiens) (UniProt O94907); assay: small molecules binding DKK1 protein – biochemical, small-molecule microarray, 635 nm fluorescence scan, primary screen (AID 1106); conditions: higher = more signal;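 note: score merges emission near 667 nm with signal to noise over three replicate slides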
# [10] = tested on: Inhibin beta A chain (activin A); assay: small molecules binding activin A – biochemical, small-molecule microarray, 635 nm fluorescence scan, primary screen (AID 1107); conditions: INHBA, higher = more signal;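 note: mouse activin A protein probed at 4.33 µg/mL on printed slides; score merges bound-protein fluorescence near 667 nm with spot signal-to-noise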
# [11] = tested on: Human papillomavirus type 1a protein E7 (residues 44-93); assay: small molecules binding HPV E7 44-93 – biochemical, small-molecule microarray, residues 44-93, 635 nm fluorescence, primary screen (AID 1108); conditions: fluorescence 635 nm, higher = more signal;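 note: E7 fragment applied at 1 µg/mL in TBST for 1 h at 4 C; score combines spot fluorescence with its signal to noise ratio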
# [12] = hepatitis C replication reporter changes, two-sided – Huh7 cells, luciferase reporter, HCV replication inhibitor project, primary screen (AID 1109); conditions: Huh7 HCV replicon luciferase reporter, 48 h; higher = more signal;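 note: huh7 hepatoma cells harbouring a luciferase neomycin HCV replicon reporter; luciferase luminescence as measure of HCV replicon replication; test concentration not given here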
# [13] = target: Left-right determination factor 2 (Homo sapiens) (UniProt O00292); assay: small molecules binding LEFTY2 protein – biochemical, small-molecule microarray, 635 nm fluorescence scan, primary screen (AID 1110); conditions: higher = more signal
# [14] = target: Calmodulin-1 (Homo sapiens) (UniProt P0DP23); assay: small molecules binding calmodulin-1 with EGTA – biochemical, small-molecule microarray, Cy5-labelled CALM1, profiling panel (AID 1111); conditions: Cy5-CALM1 binding fluorescence, higher = more signal;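 note: labelled calmodulin applied in Tris saline Tween buffer holding calcium plus EGTA and DTT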
# [15] = target: Calmodulin-1 (Homo sapiens) (UniProt P0DP23); assay: small molecules binding Ca-loaded calmodulin-1 – biochemical, small-molecule microarray, Cy5-labelled CALM1, plus calcium, artefact control for SMM control-protein annotation, profiling panel (AID 1112); conditions: Cy5-CALM1 binding fluorescence, higher = more signal;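 note: score merges spot fluorescence with signal to noise from triplicate slides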
# [16] = probe aWnt5a binding to arrayed compounds – biochemical, biotinylated probe, 635/667 nm fluorescence, primary screen (AID 1113); conditions: small-molecule microarray, higher = more signal;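 note: score merges 667 nm fluorescence intensity with signal-to-noise per printed feature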
# [17] = probe aShh binding to arrayed compounds – biochemical, biotinylated probe, 635/667 nm fluorescence, primary screen (AID 1114); conditions: small-molecule microarray, higher = more signal;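 note: probe is biotin-labelled aShh protein from a stem cell growth factor screen; measures binding of labelled protein to compounds printed on the slide; score merges feature fluorescence at 667 nm with signal-to-noise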
# [18] = probe aNog binding to arrayed compounds – biochemical, biotinylated probe, 635/667 nm fluorescence, primary screen (AID 1115); conditions: small-molecule microarray, higher = more signal;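 note: probe is biotinylated aNog protein used at 0.15 µg/mL for 1 h at 4 C; z-score combines 667 nm fluorescence of each spot with its signal to noise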
# [19] = target: Torsin-1A-interacting protein 1 (Homo sapiens) (UniProt Q5JTV8); assay: compound microarray binding of lysate hLAP1 – cell lysate, small-molecule microarray, COS7 lysate, 635/667 nm fluorescence, primary screen (AID 1116); conditions: 635 nm fluorescence, higher = more signal
# [20] = target: Alpha-bungarotoxin (Bungarus multicinctus) (UniProt P60615); assay: compounds binding labelled alpha-BTX control protein – biochemical, small-molecule microarray, Alexa647 label, 635/667 nm fluorescence, artefact control for SMM control protein annotation, profiling panel (AID 1117); conditions: alpha-BTX-A647 binding fluorescence, higher = more signal
# Sequence of Alpha-bungarotoxin (Bungarus multicinctus) (P60615 whole entry, looked up): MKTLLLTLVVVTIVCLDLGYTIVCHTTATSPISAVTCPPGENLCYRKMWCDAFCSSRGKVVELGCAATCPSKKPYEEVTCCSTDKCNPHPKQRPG
# Sequence of Follistatin-related protein 3 (Homo sapiens) (O95633 whole entry, looked up): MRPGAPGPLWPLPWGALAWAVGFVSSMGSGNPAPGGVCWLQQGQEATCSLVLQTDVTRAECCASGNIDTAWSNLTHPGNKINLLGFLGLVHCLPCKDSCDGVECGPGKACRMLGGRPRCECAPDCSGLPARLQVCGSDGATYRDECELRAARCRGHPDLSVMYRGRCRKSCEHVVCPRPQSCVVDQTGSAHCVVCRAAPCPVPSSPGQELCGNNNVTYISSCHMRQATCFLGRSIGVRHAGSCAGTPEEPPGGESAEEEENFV
# Sequence of Torsin-1A-interacting protein 1 (Homo sapiens) (Q5JTV8 whole entry, looked up): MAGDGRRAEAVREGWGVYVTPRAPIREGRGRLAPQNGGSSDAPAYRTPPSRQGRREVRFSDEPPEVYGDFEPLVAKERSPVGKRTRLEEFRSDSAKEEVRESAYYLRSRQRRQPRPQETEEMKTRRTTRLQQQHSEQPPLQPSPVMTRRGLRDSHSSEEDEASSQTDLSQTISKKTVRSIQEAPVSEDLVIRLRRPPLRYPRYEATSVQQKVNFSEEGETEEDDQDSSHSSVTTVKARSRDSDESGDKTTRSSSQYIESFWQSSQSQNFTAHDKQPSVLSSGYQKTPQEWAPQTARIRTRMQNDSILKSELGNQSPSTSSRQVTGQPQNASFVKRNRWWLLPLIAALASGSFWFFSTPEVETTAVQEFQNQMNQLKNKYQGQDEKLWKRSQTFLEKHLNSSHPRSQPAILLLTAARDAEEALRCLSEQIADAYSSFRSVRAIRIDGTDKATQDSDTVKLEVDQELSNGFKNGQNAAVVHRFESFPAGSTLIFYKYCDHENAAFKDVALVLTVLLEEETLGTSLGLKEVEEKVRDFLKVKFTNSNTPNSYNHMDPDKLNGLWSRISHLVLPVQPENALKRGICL
# Sequence of Left-right determination factor 2 (Homo sapiens) (O00292 whole entry, looked up): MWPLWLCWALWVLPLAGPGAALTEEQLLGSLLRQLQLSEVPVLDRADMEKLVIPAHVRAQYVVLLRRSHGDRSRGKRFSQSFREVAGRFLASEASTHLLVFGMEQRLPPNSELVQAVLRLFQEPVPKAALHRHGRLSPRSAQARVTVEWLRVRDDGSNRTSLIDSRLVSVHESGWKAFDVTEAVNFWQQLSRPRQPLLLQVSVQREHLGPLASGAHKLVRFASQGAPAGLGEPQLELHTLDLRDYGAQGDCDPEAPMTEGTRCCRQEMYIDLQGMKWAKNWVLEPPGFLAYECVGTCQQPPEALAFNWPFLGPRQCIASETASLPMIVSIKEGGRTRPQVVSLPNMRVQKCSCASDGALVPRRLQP
# Sequence of Epidermal growth factor receptor (Homo sapiens) (P00533 whole entry, looked up): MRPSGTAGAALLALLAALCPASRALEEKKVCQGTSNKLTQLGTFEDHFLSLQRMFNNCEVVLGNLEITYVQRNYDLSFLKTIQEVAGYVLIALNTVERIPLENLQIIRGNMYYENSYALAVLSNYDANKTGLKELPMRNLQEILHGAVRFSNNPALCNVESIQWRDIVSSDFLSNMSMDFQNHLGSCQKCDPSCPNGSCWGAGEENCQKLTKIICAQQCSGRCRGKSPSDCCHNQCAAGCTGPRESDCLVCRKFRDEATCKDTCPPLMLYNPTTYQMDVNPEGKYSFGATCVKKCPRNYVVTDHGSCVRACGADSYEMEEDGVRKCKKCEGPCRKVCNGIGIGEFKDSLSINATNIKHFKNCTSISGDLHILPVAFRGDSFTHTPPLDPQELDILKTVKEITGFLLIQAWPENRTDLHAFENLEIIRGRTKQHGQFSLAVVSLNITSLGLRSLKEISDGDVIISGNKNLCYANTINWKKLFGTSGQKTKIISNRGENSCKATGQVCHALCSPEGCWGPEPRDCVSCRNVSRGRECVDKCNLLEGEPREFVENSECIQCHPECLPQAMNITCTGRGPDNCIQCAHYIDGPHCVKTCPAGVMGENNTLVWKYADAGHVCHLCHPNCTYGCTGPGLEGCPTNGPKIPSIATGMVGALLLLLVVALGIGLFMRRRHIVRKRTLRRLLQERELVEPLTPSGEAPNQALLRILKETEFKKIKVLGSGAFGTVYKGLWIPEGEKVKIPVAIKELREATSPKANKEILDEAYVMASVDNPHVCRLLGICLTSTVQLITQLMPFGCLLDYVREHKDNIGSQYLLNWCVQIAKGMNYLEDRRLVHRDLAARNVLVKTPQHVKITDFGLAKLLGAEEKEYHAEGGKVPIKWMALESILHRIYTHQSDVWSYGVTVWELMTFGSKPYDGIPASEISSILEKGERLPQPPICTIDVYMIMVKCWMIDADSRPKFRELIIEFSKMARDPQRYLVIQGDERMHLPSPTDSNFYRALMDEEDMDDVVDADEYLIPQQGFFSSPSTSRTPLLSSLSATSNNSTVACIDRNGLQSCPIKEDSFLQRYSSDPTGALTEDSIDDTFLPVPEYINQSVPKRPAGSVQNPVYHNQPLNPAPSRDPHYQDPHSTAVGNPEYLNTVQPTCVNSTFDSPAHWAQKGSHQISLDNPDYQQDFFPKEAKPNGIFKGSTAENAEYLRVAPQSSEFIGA
# Sequence of Fibroblast growth factor 10 (Homo sapiens) (O15520 whole entry, looked up): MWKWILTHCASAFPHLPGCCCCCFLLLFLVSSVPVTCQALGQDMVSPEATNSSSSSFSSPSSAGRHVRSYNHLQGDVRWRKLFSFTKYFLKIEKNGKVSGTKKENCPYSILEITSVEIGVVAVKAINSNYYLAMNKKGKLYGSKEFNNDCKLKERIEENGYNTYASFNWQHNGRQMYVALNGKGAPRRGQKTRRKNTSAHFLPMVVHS
# Sequence of Dickkopf-related protein 1 (Homo sapiens) (O94907 whole entry, looked up): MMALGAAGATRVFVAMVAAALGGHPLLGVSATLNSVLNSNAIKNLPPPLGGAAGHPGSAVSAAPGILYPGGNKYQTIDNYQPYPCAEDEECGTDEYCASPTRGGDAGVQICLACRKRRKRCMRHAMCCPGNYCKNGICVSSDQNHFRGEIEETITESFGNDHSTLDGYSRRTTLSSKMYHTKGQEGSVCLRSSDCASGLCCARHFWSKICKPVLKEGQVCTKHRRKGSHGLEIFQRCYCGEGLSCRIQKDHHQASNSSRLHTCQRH
SMILES,composite z-score [1],composite z-score [2],composite z-score [3],z-score [4],composite z-score [5],composite z-score [6],composite z-score [7],composite z-score [8],composite z-score [9],composite z-score [10],composite z-score [11],z-score [12],composite z-score [13],composite z-score [14],composite z-score [15],composite z-score [16],composite z-score [17],composite z-score [18],composite z-score [19],composite z-score [20]
C=C(CCCC)/C(=C/C[C@H](OC(=O)c1ccncc1)c1cccc(OCCO)c1)c1cc(C(=O)OC)ccc1OC,0.169,-0.166,-0.0107,-1.37 (inactive),1.04,0.174,-0.218,0.611,0.347,0.868,0.799,-2.61,0.385,0.267,-0.784,0.0394,0.14,-0.226,0.516,0.582
COc1cc2c(cc1OC)CN(C(=O)[C@H]1[C@@H]3C(=O)O[C@@H](c4ccccc4)[C@@H](c4ccccc4)N3[C@@H](c3ccccc3OCCO)[C@]13C(=O)Nc1ccc(C#CC4(O)CCCCCC4)cc13)CC2,1.6,0.329,0.453,-1.16 (inactive),1.06,1.3,0.525,0.564,0.693,0.113,-0.178,-2.36,0.519,1.16,-0.407,0.0676,0.0684,-0.356,1.02,1.83
CC(c1ccccc1)C(O)C1C=CC2C(=O)N(C)C(=O)C2N1N(c1ccccc1)c1ccccc1 (stereo not given),0.0872,1.01,1.2,1.05 (inactive),0.234,0.187,-0.451,0.0656,-0.623,1.41,-0.304,0.37,-0.789,1.08,0.723,-0.0057,0.809,0.332,0.765,-0.212
C[C@H]1COC(=O)[C@@H]2CCCN2C(=O)[C@@H](C)COC(=O)[C@@H]2CCCN2C1=O,-0.0175,-0.37,-0.675,-0.0582 (inactive),0.419,-0.295,0.514,-0.0914,0.563,-0.0885,-0.663,-0.004,0.417,-0.835,-1.09,-0.124,-0.0626,-0.367,-0.392,-0.394
COC(=O)C1=C(C)N(Cc2ccccc2)c2c(C(=O)OC)c(C(=O)OC)c(C(=O)OC)c(=O)n2[C@@H]1c1ccccc1,0.119,-0.056,-0.32,-0.449 (inactive),0.583,0.37,0.12,0.287,0.436,0.16,-0.316,0.0883,0.431,1.61,0.141,-0.0806,-0.221,-0.0286,0.812,0.732
O=C/C=C/c1ccccc1Cl,1.67,0.265,0.405,0.0402 (inactive),0.0974,-0.71,-0.336,-0.62,-0.485,0.325,-1.36,1.03,-0.524,0.387,0.618,-0.0499,-0.0626,0.0811,-0.335,1.76
CCOC(=O)[C@H]1C/C=C/C[C@H](C(=O)OCC)C(=O)O[C@H]2[C@@H](OC)O[C@H](CO)[C@@H](OC(=O)Nc3ccc(Br)cc3)[C@@H]2OC1=O,0.895,-0.0855,0.68,-3.54 (inactive),0.217,1.02,0.047,0.576,0.251,0.706,0.205,-3.56,0.561,1.64,0.155,-0.0704,0.0515,1.5,0.396,0.465
O=C(NCC(F)(F)F)[C@@H]1c2ccccc2C(=O)N(Cc2ccccc2Cl)[C@H]1c1ccc(CO)cc1,1.68,0.624,-0.363,0.632 (inactive),-0.85,-1.1,-0.728,-0.643,-0.941,-0.0121,-0.804,-1.03,-1.44,-0.483,-0.135,-0.147,0.245,-0.0689,-1.19,-1.18
C[C@@H]1CC[C@H]2C(=O)N3[C@@H](CC[C@@H](C)[C@@H]3c3cccc(N4CCOCC4)c3)C(=O)N2[C@H]1c1cccc(Br)c1,1.1,0.113,0.26,0.0479 (inactive),0.695,0.989,0.31,0.53,0.327,0.6,0.396,-1.97,0.458,0.361,-0.0482,-0.0357,-0.138,0.0205,0.868,1.6
Cc1ccc(S[C@]2(C(=O)NC(C)C)CC(=O)N(C3Cc4ccccc4C3)[C@@H]2c2ccc(CO)cc2)cc1,1.24,-0.786,0.556,-1.15 (inactive),-0.258,-0.106,-0.544,-0.0429,-1.2,-0.215,0.951,-2.01,-0.873,-0.329,-0.603,-0.098,-0.421,-0.315,1.52,1.12
CCOC(=O)C1=C[C@@H](c2ccccc2)N(S(=O)(=O)c2ccc(C)cc2)[C@H]1c1ccc(F)cc1,0.873,0.362,0.573,-0.162 (inactive),0.635,1.29,0.158,1.04,0.675,0.589,0.431,-1.97,0.446,0.37,0.342,-0.0718,0.0929,0.862,0.904,1.27
